Hit rate of the full screen: of about 69,000 compounds, about 8,600 (12%) showed an effect of 50% or more. The list comes from a sample in which strong results are over-represented; it also holds similar structures and randomly drawn compounds.

This assay deals with Plasmodium berghei. Put plainly: Screen against P. berghei liver stage (PbLuc), transformed with Luciferase, at 10uM. The note with it: tested at 10 uM. Type of assay: functional, HepG2.
Take `COC(=O)c1cccn1C1CCN(CCN2C(=O)CCC2=O)CC1`: the INHIBITION was determined as 1.75%.
Consider `CN1CCC(NC(=O)C2CN(c3cncnc3)CCO2)CC1` (stereo not drawn), for which the INHIBITION was 14.7%.
As for `CN(C)C(=O)c1cc(-c2ccccc2)[nH]n1`, the figure is -35%; as for `Cc1ccc(S(=O)(=O)N2CCN(CCC(N)=O)CC2)s1`, 38.8%.
For `O=C(C1CC=CC1)N1CCCn2nnc(CNc3ncccn3)c2C1` the value was 29.5%.
In the case of `Cc1nc(C)c(C)c(NCCSc2ccccn2)n1`, the INHIBITION is 60.2%.
As for `CO[C@@H]1CN(c2ccccc2)S(=O)(=O)[C@@]12CCN(C(C)=O)C2`, the figure is 34.3%; as for `Cc1ccc2oc(C(=O)N3CCCC(n4ccnc4C)C3)cc2n1` (stereo not drawn), 20.33%.
Regarding `CC(C)CC(N)C1=NC(=C2N=CN=N2)NO1` (stereo not drawn), the INHIBITION is 37.7%.
In the case of `CCOc1ccccc1N(C)Cc1nccn1C`, the INHIBITION amounted to 52.6%.
For `Cc1cnc(C(=O)N2CCC3(CCN3Cc3ccc(F)cc3)C2)cn1` (stereo not drawn), the INHIBITION is given as 53.9%.
Take `c1cnc(N2CCC(c3csc(Nc4cnccn4)n3)CC2)nc1`: the INHIBITION worked out at 76.7%.
For `Cc1ccc2c(n1)N(Cc1cccnc1)CCN(C(=O)C1CCC1)C2` the value was 32.4%; for `Cc1cc(C(=O)NCCN2CCCCC2)nn1C(C)(C)C`, -22.3%; for `Cc1nccn1C1CCCN(C(=O)c2cc3c(F)cccc3[nH]2)C1` (stereo not drawn), 42%.
For `O=C1COC2(CCN(Cc3ccncc3)CC2)CN1` the value was -55%; for `Cc1cc(C2CCCN(CCCS(C)(=O)=O)C2)n[nH]1` (stereo not drawn), 11.9%.
As for `CNc1nc(CNC(=O)Nc2cccc(CC(F)(F)F)c2)cs1`, the figure is 7.5%.
As for `Cc1ccccc1-n1cc(CNc2ncnc3c2CCNCC3)cn1`, the INHIBITION is listed as -20.7%.
Take `COCC1CC2(CCN(Cc3ccncc3)CC2)CN1C(C)C` (stereo not drawn): the INHIBITION was 12.6%.
As for `CCC(CNC(=O)Cc1c(C)noc1C)N1CCCC1` (stereo not drawn), the figure is 57.3%; as for `COc1ccnc(N2CCCN(c3nc(C4CC4)ns3)CC2)n1`, 77.6%; as for `Cc1cccc(N2CC[C@@H]3CN(Cc4csc(C)n4)CCO[C@@H]3C2)n1`, 66.5%.
For `Cc1nc(CNCc2cccc(OC34CCCN(CC3)C4)c2)n[nH]1` (stereo not drawn) the value was 31.15%.
As for `CCN1CC(C(=O)NCc2ccc3c(c2)nc(C)n3C)CCC1=O` (stereo not drawn), the figure is 11.9%; as for `CN1CCC(N2CC[C@@H]3[C@@H](CCC(=O)N3CCC3=CCCCC3)C2)CC1`, 33.9%; as for `NS(=O)(=O)CCN1CCN(c2cc(F)ccc2F)CC1`, -6.51%.
On to `CC(C)(C)c1cnc(CN2CCCCC2Cn2cccn2)o1` (stereo not drawn), for which the INHIBITION stood at 14.4%.
As for `O=C(Cc1cccs1)N1CCC2(CC1)COCCN2CC1CC1`, the figure is 21.7%.
For `Cc1nc(CNc2ccccc2CCC(F)(F)F)cs1` the value was -13.6%; for `O=C1CCC(=O)N1c1nn(Cc2cccc(F)c2)cc1Cl`, 14.5%; for `O=C(CN1CCN(CC2CCOc3ccccc3C2)CC1)N1CCCC1` (stereo not drawn), 16.1%.
For `O=C(NCC1CC1)[C@@H]1CCO[C@@H]2CCN(c3ncccn3)C[C@@H]21` the value was 44.2%; for `Cc1ccc(CN2CCC[C@]3(C(=O)O)CN(CC4CC4)C[C@@H]3C2)s1`, -27.6%.
Regarding `CC1(C)CC(N(Cc2ccccc2)Cc2c[nH]cn2)CC(C)(C)N1`, the INHIBITION is 13.2%.
With `Cc1csc(NC(=O)Cn2nc(C)ccc2=O)n1`, the INHIBITION is recorded as 37.8%.
For `Cc1nc(CN(C)C(=O)Nc2cccc(C)c2C)no1` the value was 28.1%; for `Cc1nn(C)c(Cl)c1S(=O)(=O)N(C)c1ccc(Cl)cn1`, 14.4%; for `COCCn1cnc2ccc(NC(=O)C(C)C)cc2c1=O`, 39.2%.
For `CNc1snc(C)c1C(=O)N1CCCC(n2ccnc2C)C1` (stereo not drawn) the value was 37.9%; for `O=C(NC1CC1)c1cnc(-c2noc3cc(N4CCCCC4)ccc23)s1`, 95.5%.
For `CC(C)NC(=O)[C@H]1C[C@@H]2[C@@H](C1)OCCN2Cc1ccsc1` the value was 16.9%.
Regarding `c1ccc(OCCN2CCCCC2Cn2cncn2)cc1` (stereo not drawn), the INHIBITION was 40.9%.
As for `O=C1CC[C@H]2[C@H](CCN2C(=O)C2CCOCC2)N1Cc1ccncc1`, the figure is 7.11%; as for `CCN(Cc1cc(F)ccc1Cl)C1CCS(=O)(=O)C1` (stereo not drawn), 12.1%; as for `CN(Cc1ccccn1)C(CO)c1cccc(Br)c1` (stereo not drawn), 88%.
As for `CCN(CC)CCNC(=O)CCc1c(C)nn(-c2ccccc2Cl)c1C`, the figure is 48%.
As for `Cn1cncc1C(=O)N1C[C@@H]2CCN(c3cnccn3)C[C@@H]2C1`, the INHIBITION is 56.6%.
On to `CN(C)C(=O)C1OC2(CCN(C(=O)c3ccoc3)CC2)c2ccccc21` (stereo not drawn), for which the INHIBITION was 22.2%.
As for `CC(C)C(=O)N1CCC(c2nc3c([nH]2)CCCNC3=O)CC1`, the figure is 25.9%; as for `Cc1nn(C)c(N(C)C)c1CNCC(O)COc1ccccc1` (stereo not drawn), -56.9%; as for `Cc1nnc(NC(=O)CCc2c(C)nn3cnnc3c2C)s1`, 16.6%.
As for `CNC(=O)[C@@]12CCO[C@@H]1CCN(S(=O)(=O)c1cccnc1)C2`, the figure is 23.9%.

The record behind these values is ChEMBL document CHEMBL4513216, “Probing the Open Global Health Chemical Diversity Library for Multistage-Active Starting Points for Next-Generation Antimalarials” (ACS Infect Dis, 2020).
